Screening results (PubChem)
Pf Dd2 growth – blocks in vitro growth of P. falciparum Dd2 | P. falciparum Dd2 growth, SYBR Green, 72 h | Potency, µM (highest dose often 28.9 µM), for the others: at the top dose activity, negative = inhibition, hits mostly inhibitors | 120,000 compounds, 4.3% hits; active = well fitted inhibition curve with a large enough effect;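 note: plate controls were DMSO vehicle for no effect and reference drug for full effect; nearly all actives have a fitted effect of over 65% in size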
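Infected erythrocytes (Dd2, 0.3% parasitemia, 2.5% hematocrit final) are added to compound in RPMI-1640/Albumax II medium, grown 72 h at 37C in low oxygen, then lysed with saponin/Triton-X containing SYBR Green and read by fluorescence.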
An asterisk follows results filed as active; i = inactive; [ ] = remark or other dose. This excerpt belongs to a sample that is enriched for hits. Potency is the fitted concentration of half-maximal effect.

SMILES	Pf Dd2 growth
Fc1ccc(C2Cn3nnc(-c4nc(-c5cccc(F)c5)no4)c3CO2)cc1 (stereo not given)	i
COc1cc2ncnc(N3CC4CCC(C3)N4CC(F)(F)F)c2cc1OC	-24%
COCc1nc(C2CCCN(C(=O)c3cnccn3)C2)no1 (stereo not given)	18%
CC(=O)N1CC(CO)C2(CCN(C(=O)c3ccc(Br)cc3)CC2)C1 (stereo not given)	23%
O=c1n(-c2ccc(Cl)cc2)nc2n1CCN([S+](=O)([O-])c1cccs1)C2	-11%
O=C(c1ccc(CN2C(=O)NC3(CCS(=O)(=O)CC3)C2=O)cc1)N1CCCCC1	-5%
Fc1ccccc1-c1noc(-c2nc(-c3ccccc3F)no2)n1	-1%
CCNC(=O)[C@@H]1C[C@H](N)CN1S(=O)(=O)c1cnn(CC)c1C	-9%
Cc1cccc(N2CCN(C(=O)c3ccc4c(c3)c(C)c(C)n4C)CC2C)c1 (stereo not given)	i
CC(C)CCN1CCCC2(C1)C(=NC1CCCCC1)NC(=O)N2c1cc(F)cc(F)c1 (stereo not given)	4µM*
Cc1nc(N2CCC(NC(=O)c3cccc(F)c3)CC2)cc(C(F)(F)F)n1	i
CCOc1ccc(CCNC(=O)c2ccc(-n3c(C)cc4c3CCCC4)cc2)cc1OCC	7.9µM*
CCc1ccc(NC(=O)CSc2nccn2-c2cccc(C)c2C)cc1	24%
COc1cc(-c2nc(-c3c(C)noc3C)cc3[nH]c(C)cc23)ccn1	i
COc1ccc(-c2cc(-c3cccnc3)c3cncn3c2)cc1OC	10µM*
CC(C)C1=NOC2(CCN(C3COC3)CC2)C1	4%[44.1 µM]
Cc1noc([C@H]2CCN(Cc3ccsc3)C[C@H]2NC(=O)C2CC2)n1	-8%[5.79 µM]
CCc1ccc2occ(CC(=O)N(Cc3ccc(N(C)C)cc3)C3CCS(=O)(=O)C3)c2c1 (stereo not given)	-14%
CCn1cc(S(=O)(=O)N2C[C@@H](Oc3cccnc3)C[C@H]2C(=O)NC)cn1	10%
CCCN1CCCC12Cc1ccccc1CN(C(=O)C(C)C)C2 (stereo not given)	8.9µM*
CN1CCN(Cc2nc(C3(O)CCN(CC4CC4)CC3)cs2)CC1	17%[44.1 µM]
c1ccc(-c2nc(NCc3cc4n(n3)CCCNC4)c3ccccc3n2)cc1	7.9µM*
CCCn1c(C)c(CC(=O)NCc2cccnc2)c2c1CC(C)(C)CC2=O	i
Cc1cc(C)cc(NC(=O)C2CCN(C(=O)c3cnn(-c4ccccc4)c3-n3cccc3)CC2)c1	10%
O=S(=O)(NC[C@H]1OC[C@@H](NCc2cccnc2)[C@@H]1O)c1ccccc1	-7%[44.1 µM]
SMILES	Pf Dd2 growth
CC(C)c1ccc(CC(=O)N2CCCc3ncc(C(=O)NCc4ccccc4)cc32)cc1	i
CCCCCC(=O)Nc1nc2c(s1)C[C@@H]1[C@](C)(CO)[C@H](O)CC[C@@]1(C)[C@@H]2CC(=O)NCc1cc(F)cc(F)c1	7.9µM*
CCC(=O)N1CCc2cc(Br)cc(S(=O)(=O)NCCc3ccccc3)c21	-24%
COc1ccccc1-c1cnc(Nc2cncnc2)c2c1CCO2	i
Cc1ccc(C(=O)N2CCC(C(NC(=O)c3ccccc3C)C(=O)NCC(C)C)CC2)cc1 (stereo not given)	7.9µM*
COc1ccccc1NC1CN(C(=O)OC(C)(C)C)C1	-4%[44.1 µM]
CNCc1ccc(N2CCCC2)cc1	-18%[44.1 µM]
CN(C)C(=O)N(C)Cc1cccc(C(F)(F)F)c1	3%[44.1 µM]
CNC(=O)NC[C@H]1CCN(C2CCSCC2)C[C@H]1N(C)C	25%
O=C1CCN(S(=O)(=O)c2ccccc2)CCCC(C(=O)NCCN2CCCC2)CCN1 (stereo not given)	22%
Cc1ccc(NC(=O)CN2C(=O)CCSc3ccc(S(=O)(=O)N4CCCC4)cc32)cc1	i
CCN(CC)C(=O)[C@@H]1CCC[C@@H](NC(=O)c2cc(C)n(C)n2)CN(C)C(=O)C1	-24%[44.1 µM]
CC(=O)NC1(C)CCCN(Cc2cccc(Nc3ccncc3)c2)C1 (stereo not given)	-23%[44.1 µM]
Cc1cccc(C(=O)NC2CCN(c3cn[nH]c(=O)c3)CC2)c1	11%
CC(C)(C)CNCC1(O)CCCN(Cc2cccc(F)c2F)C1=O (stereo not given)	4.5µM*
Cc1cc2nc3n(c(=O)c2n1CC(=O)Nc1cccc(C(F)(F)F)c1)CCCCC3	-23%
N#Cc1ccc(C(=O)NCc2nnc3ccc(-c4ccc(F)cc4)nn23)cc1	-10%
CCOc1ccc(C(=O)N2CCc3nc(OCCOC)ccc3C2)cc1OCC	-1%
Cc1ccsc1C(=O)N1CCOc2ccc(CN3CCc4ccccc4C3)cc2C1	7.9µM*
CCn1cc(S(=O)(=O)N2CCC3(CC2)CC(N(C)Cc2ccccc2)CCO3)cn1 (stereo not given)	i
O=C(Cn1cccc1-c1nc(-c2ccc3c(c2)OCO3)no1)NCc1ccc(Cl)cc1	5%
C#CCNC(=O)[C@H]1C[C@@H](O)[C@H](O)[C@@H]2N=C(Nc3cccc(C(F)(F)F)c3)S[C@@H]21	i
COc1ccc(-c2nn(C)c3sc(C(=O)N4CCN(c5cccc(Cl)c5)CC4)cc23)cc1OC	-16%
COCC(=O)N1CCc2nc(C)nc(NCc3cc(C)nn3C)c2CC1	-13%
